Compound activity as filed in PubChem.
mHTT CaM bind: disrupts binding of mutant huntingtin to calmodulin. 190,000 tested, 3.6% active. AID 1671202. inhibition, % at 15 µM. AlphaScreen His-mHTT/GST-CaM binding, luminescence. P42858;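 also: 0% = both proteins with DMSO and 100% = one protein alone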
Target sequence (P42858 whole entry, looked up, stated change not applied): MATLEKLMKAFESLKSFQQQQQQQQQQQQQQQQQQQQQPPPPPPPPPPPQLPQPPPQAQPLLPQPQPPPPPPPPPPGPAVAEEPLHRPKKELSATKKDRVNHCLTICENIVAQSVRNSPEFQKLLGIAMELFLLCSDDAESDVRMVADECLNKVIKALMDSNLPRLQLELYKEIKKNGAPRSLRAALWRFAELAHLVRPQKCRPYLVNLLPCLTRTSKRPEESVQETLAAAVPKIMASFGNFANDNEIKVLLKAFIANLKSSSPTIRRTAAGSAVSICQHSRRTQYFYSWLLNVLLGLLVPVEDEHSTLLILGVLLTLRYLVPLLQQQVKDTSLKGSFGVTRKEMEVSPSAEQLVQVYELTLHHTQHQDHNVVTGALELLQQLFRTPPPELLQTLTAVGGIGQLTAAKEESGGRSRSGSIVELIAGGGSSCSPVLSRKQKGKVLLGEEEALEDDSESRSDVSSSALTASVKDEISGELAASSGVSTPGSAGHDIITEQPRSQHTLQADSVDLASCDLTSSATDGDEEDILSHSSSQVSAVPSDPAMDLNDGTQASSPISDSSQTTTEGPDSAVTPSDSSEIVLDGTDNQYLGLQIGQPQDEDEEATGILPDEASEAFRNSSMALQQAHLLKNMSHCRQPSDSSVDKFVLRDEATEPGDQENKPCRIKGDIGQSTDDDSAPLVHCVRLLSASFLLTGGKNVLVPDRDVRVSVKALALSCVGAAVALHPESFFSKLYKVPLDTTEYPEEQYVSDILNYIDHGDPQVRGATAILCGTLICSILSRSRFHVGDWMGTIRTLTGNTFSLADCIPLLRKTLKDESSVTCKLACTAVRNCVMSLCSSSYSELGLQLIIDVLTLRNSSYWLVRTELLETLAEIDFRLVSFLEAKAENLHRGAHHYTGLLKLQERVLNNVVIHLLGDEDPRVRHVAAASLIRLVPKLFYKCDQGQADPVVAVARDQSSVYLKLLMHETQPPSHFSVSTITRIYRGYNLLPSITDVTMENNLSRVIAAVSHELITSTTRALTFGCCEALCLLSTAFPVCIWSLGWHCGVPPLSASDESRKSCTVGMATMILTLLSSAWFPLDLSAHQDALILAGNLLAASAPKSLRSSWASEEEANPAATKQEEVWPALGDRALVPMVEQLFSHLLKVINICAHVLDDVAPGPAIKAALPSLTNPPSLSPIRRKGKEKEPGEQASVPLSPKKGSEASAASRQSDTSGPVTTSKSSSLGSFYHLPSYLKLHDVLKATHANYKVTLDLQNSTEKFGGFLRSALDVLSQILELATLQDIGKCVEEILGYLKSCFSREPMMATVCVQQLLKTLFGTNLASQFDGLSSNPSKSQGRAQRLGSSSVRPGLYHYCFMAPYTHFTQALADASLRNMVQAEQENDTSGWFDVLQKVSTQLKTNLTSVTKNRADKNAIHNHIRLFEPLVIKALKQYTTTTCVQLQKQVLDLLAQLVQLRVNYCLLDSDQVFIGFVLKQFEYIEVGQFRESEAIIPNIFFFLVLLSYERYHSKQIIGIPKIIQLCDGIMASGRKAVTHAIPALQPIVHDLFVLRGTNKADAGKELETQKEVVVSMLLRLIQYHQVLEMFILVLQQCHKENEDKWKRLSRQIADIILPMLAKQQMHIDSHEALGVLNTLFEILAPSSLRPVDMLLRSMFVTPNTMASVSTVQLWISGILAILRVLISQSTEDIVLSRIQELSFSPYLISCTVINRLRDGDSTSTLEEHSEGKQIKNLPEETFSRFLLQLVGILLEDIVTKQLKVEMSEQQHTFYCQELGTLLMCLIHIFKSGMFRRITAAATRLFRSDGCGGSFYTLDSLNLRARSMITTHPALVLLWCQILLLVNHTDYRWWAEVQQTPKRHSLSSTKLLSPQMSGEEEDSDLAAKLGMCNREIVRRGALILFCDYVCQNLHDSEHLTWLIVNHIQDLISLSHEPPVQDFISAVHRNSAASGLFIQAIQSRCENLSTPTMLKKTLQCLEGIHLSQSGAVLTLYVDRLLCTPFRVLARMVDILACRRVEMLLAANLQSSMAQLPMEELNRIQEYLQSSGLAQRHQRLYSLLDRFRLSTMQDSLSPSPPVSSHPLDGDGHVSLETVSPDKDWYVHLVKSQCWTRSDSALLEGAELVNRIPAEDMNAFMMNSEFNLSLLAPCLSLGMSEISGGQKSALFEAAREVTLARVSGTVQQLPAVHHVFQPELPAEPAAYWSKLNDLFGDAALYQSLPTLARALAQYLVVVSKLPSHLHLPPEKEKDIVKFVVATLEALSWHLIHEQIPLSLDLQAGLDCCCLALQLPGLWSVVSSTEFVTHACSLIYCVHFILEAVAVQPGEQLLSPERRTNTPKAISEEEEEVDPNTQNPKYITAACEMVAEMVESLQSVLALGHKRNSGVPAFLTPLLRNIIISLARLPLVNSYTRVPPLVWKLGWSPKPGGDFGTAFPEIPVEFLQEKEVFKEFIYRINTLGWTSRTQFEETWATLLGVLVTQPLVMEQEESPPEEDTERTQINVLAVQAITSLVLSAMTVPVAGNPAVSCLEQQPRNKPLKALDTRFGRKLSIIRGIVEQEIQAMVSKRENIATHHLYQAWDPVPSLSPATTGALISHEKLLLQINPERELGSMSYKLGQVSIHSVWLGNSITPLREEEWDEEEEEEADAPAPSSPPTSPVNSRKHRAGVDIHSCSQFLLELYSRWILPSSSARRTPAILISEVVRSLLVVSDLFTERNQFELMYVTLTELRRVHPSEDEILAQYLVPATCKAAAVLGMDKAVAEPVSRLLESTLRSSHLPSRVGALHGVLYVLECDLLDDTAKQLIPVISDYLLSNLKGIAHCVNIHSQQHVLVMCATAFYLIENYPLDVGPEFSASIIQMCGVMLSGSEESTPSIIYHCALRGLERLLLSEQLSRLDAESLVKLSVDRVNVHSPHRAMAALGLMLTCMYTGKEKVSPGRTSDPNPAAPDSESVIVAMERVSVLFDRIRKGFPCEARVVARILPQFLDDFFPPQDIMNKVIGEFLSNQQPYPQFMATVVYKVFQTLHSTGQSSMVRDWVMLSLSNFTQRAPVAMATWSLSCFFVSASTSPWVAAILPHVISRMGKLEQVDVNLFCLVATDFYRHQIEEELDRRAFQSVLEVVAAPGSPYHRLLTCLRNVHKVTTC
Pf apPOL inh: Pf-apPOL DNA polymerase inhibition. AID 1794808. inhibition, % at 10 µM. 210,000 tested, 0.25% active. Recombinant Pf-apPOL, molecular beacon fluorescence, 1.5 h
* hit, by the source's call; ! = not confirmed by another sample. Only some compounds are listed: those with a hit (about 3.6% of all), similar ones and a draw of the others. Rule as the data show it: active = inhibition above about 50%; inactive = the rest.

How did CC(=O)c1cccc(NC(=O)CN(Cc2ccccc2)S(=O)(=O)c2ccccc2)c1 do in these assays?
mHTT CaM bind: -3.5; Pf apPOL inh: -3.9

How did CCS(=O)(=O)N1CCc2ccc(NC(=O)c3c(F)cccc3Cl)cc2C1 do in these assays?
mHTT CaM bind: -0.5; Pf apPOL inh: -4.5

What do the screens show for `CCCCn1c(-c2ccc(Br)cc2)cn2c3c(=O)n(C)c(=O)n(C)c3nc12`?
mHTT CaM bind: 13.0; Pf apPOL inh: 0.0

Results for O=[N+]([O-])c1ccc(C2Nc3c(Cl)cccc3C3C=CCC32)cc1 (stereo unspecified) ?
mHTT CaM bind: 18.0; Pf apPOL inh: 18.6

How did CCN(CC)c1ccc(/C=C2/C(=O)N(c3ccc(Cl)c(C(=O)O)c3)N=C2C)cc1 do in these assays?
mHTT CaM bind: 59.0*; Pf apPOL inh: -2.2

What do the screens show for `COc1ccc(OCC(=O)N2CCc3c(c(C(=O)NCc4ccccc4)nn3C)C2)cc1`?
mHTT CaM bind: -0.9; Pf apPOL inh: -12.1

What do the screens show for `COc1cc(-c2nc(N3CCCC(C)C3)c3ccccc3n2)cc(OC)c1OC` (stereo unspecified)?
mHTT CaM bind: -5.0; Pf apPOL inh: -2.4

How did Cc1ccc(NC(=O)N2CCC3(CC2)Nc2cc(F)ccc2-n2cccc23)cc1 do in these assays?
mHTT CaM bind: 61.5*; Pf apPOL inh: -4.9

Results for COc1ccc(CN2CC[C@H]3C=CC[C@@H](C(=O)O)[C@H]3C2=O)cc1OC ?
mHTT CaM bind: 3.1; Pf apPOL inh: -2.5

What do the screens show for `Oc1ccc(Nc2nc(-c3cccnc3)cs2)cc1`?
mHTT CaM bind: 58.0*; Pf apPOL inh: 1.1

What do the screens show for `O=C(CSc1nccnc1N1CCN(c2ccccc2)CC1)Nc1ccc(F)cc1F`?
mHTT CaM bind: -11.7; Pf apPOL inh: -11.4

What do the screens show for `Cc1cc(C)n(-c2nnc(N)nn2)n1`?
mHTT CaM bind: 1.8

What do the screens show for `CC(Oc1ccccc1)C(=O)N[C@@H]1C(=O)N2[C@@H]1SC(C)(C)[C@@H]2C(=O)OCc1ccccc1` (stereo partly specified)?
mHTT CaM bind: 35.5; Pf apPOL inh: -6.6

What do the screens show for `CCNC(=O)c1cc2cc(Br)ccc2[nH]1`?
mHTT CaM bind: 5.3; Pf apPOL inh: 0.6

Results for Cc1nc(-c2ccncc2)nc2c1CCC(=O)N2CCN1CCOCC1 ?
mHTT CaM bind: 8.0; Pf apPOL inh: -5.7

What do the screens show for `CCOc1ccc2c(c1)OC(=Cc1ccc3c(c1)OCO3)C2=O`?
mHTT CaM bind: -5.6; Pf apPOL inh: 2.6

How did Cn1cc2c3c(cccc31)CN(C(=O)c1cccc(Cl)c1)CC2 do in these assays?
mHTT CaM bind: 72.9*; Pf apPOL inh: -7.5

What do the screens show for `COc1cc(/C=C(\C#N)c2nc(-c3ccccc3)cs2)ccc1O`?
mHTT CaM bind: 97.0*; Pf apPOL inh: -2.8

What do the screens show for `Cc1ccc(C2NC(C(=O)O)CS2)cc1[N+](=O)[O-]` (stereo unspecified)?
mHTT CaM bind: -3.0; Pf apPOL inh: -5.2

How did CCN(CCCNC(=O)Cc1cn(C)c2ccccc12)c1cccc(C)c1 do in these assays?
mHTT CaM bind: 71.0*; Pf apPOL inh: -5.2

Results for COc1ccc(C(NC(C)=O)c2cc(Cl)c3cccnc3c2O)cc1OC (stereo unspecified) ?
mHTT CaM bind: 100.0*!; Pf apPOL inh: 4.5

What do the screens show for `CCC(=O)N(C)CC(=O)N1N=C(c2ccc(C)c(C)c2)CC1c1ccc(C)cc1` (stereo unspecified)?
mHTT CaM bind: 47.0; Pf apPOL inh: 0.1

What do the screens show for `Cc1cc(C)nc(SCc2cc(=O)c(OC(=O)c3cc4ccccc4o3)co2)n1`?
mHTT CaM bind: 92.2*; Pf apPOL inh: 2.1

What do the screens show for `COc1ccc(-c2ncc3c(n2)CCN(C(=O)c2ccc(F)cc2F)C3)cc1`?
mHTT CaM bind: 1.8; Pf apPOL inh: -25.3

What do the screens show for `Cc1cc(C)n2nc(SCC(=O)Nc3ccc(Br)cc3)nc2n1`?
mHTT CaM bind: 46.0; Pf apPOL inh: -11.4

Results for Cc1ccc(NC(=O)Nc2ccc(Cl)cc2)cc1 ?
mHTT CaM bind: -1.6; Pf apPOL inh: -14.6

How did CCN(C)c1ccc(/C=C2/C(=O)N(c3ccc(Cl)cc3)N=C2C)cc1 do in these assays?
mHTT CaM bind: 70.0*; Pf apPOL inh: 0.4

What do the screens show for `CCOc1ccc(-n2cc(C(=O)N(C)Cc3ccccc3)c3cc(OC)c(OC)cc3c2=O)cc1`?
mHTT CaM bind: 37.0; Pf apPOL inh: -21.9

Results for COc1cc(C2N(c3ccc(Cl)c(Cl)c3)C(=O)C3CCCN32)cc(OC)c1OC (stereo unspecified) ?
mHTT CaM bind: 100.0*; Pf apPOL inh: -5.5

What do the screens show for `O=C(C1CCN(c2nc3ccc(-c4ccsc4)nc3s2)CC1)N1CCCC1`?
mHTT CaM bind: 12.1; Pf apPOL inh: -3.2

Results for Cc1[nH]c2ccccc2c1-c1csc(-c2ccncc2)n1 ?
mHTT CaM bind: 70.0*!; Pf apPOL inh: 0.2
